Consider five molecules from PubChem BioAssay.

In test [1] the test system is Human papillomavirus type 1a protein E7 (residues 44-93). The test can be described thus: small molecules binding HPV E7 44-93 – biochemical, small-molecule microarray, residues 44-93, 635 nm fluorescence, primary screen (AID 1108).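 Further: E7 fragment applied at 1 µg/mL in TBST for 1 h at 4 C; score combines spot fluorescence with its signal to noise ratio.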 As to conditions: fluorescence 635 nm, higher = more signal.
Test [2] is described as follows: hepatitis C replication reporter changes, two-sided – Huh7 cells, luciferase reporter, HCV replication inhibitor project, primary screen (AID 1109).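 Further: huh7 hepatoma cells harbouring a luciferase neomycin HCV replicon reporter; luciferase luminescence as measure of HCV replicon replication; test concentration not given here.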 As to conditions: Huh7 HCV replicon luciferase reporter, 48 h; higher = more signal.
The target in test [3] is Left-right determination factor 2 (Homo sapiens) (UniProt O00292). The test can be described thus: small molecules binding LEFTY2 protein – biochemical, small-molecule microarray, 635 nm fluorescence scan, primary screen (AID 1110). To be noted: higher = more signal.
Test [4] deals with Calmodulin-1 (Homo sapiens) (UniProt P0DP23). The test can be described thus: small molecules binding calmodulin-1 with EGTA – biochemical, small-molecule microarray, Cy5-labelled CALM1, profiling panel (AID 1111).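 Further: labelled calmodulin applied in Tris saline Tween buffer holding calcium plus EGTA and DTT.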 To be noted: Cy5-CALM1 binding fluorescence, higher = more signal.
For test [5] the target is unchanged. Nature of the test: small molecules binding Ca-loaded calmodulin-1 – biochemical, small-molecule microarray, Cy5-labelled CALM1, plus calcium, artefact control for SMM control-protein annotation, profiling panel (AID 1112).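 Further: score merges spot fluorescence with signal to noise from triplicate slides.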 As to conditions: Cy5-CALM1 binding fluorescence, higher = more signal.
The nature of test [6]: probe aWnt5a binding to arrayed compounds – biochemical, biotinylated probe, 635/667 nm fluorescence, primary screen (AID 1113).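 Further: score merges 667 nm fluorescence intensity with signal-to-noise per printed feature.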 As to conditions: small-molecule microarray, higher = more signal.
A short description of test [7]: probe aShh binding to arrayed compounds – biochemical, biotinylated probe, 635/667 nm fluorescence, primary screen (AID 1114).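 Further: probe is biotin-labelled aShh protein from a stem cell growth factor screen; measures binding of labelled protein to compounds printed on the slide; score merges feature fluorescence at 667 nm with signal-to-noise.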 As to conditions: small-molecule microarray, higher = more signal.
Test [8] can be described thus: probe aNog binding to arrayed compounds – biochemical, biotinylated probe, 635/667 nm fluorescence, primary screen (AID 1115).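 Further: probe is biotinylated aNog protein used at 0.15 µg/mL for 1 h at 4 C; z-score combines 667 nm fluorescence of each spot with its signal to noise.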 As to conditions: small-molecule microarray, higher = more signal.
Test [9] deals with Torsin-1A-interacting protein 1 (Homo sapiens) (UniProt Q5JTV8). The test can be described thus: compound microarray binding of lysate hLAP1 – cell lysate, small-molecule microarray, COS7 lysate, 635/667 nm fluorescence, primary screen (AID 1116). As to conditions: 635 nm fluorescence, higher = more signal.
The target of test [10] is Alpha-bungarotoxin (Bungarus multicinctus) (UniProt P60615). The test can be described thus: compounds binding labelled alpha-BTX control protein – biochemical, small-molecule microarray, Alexa647 label, 635/667 nm fluorescence, artefact control for SMM control protein annotation, profiling panel (AID 1117). As to conditions: alpha-BTX-A647 binding fluorescence, higher = more signal.

In test [11] the target is Albumin (Bos taurus) (UniProt P02769). The test can be described thus: compounds binding labelled BSA control protein – biochemical, small-molecule microarray, Alexa647 label, 635/667 nm fluorescence, artefact control for SMM control protein annotation, profiling panel (AID 1118).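 Further: score merges 667 nm emission intensity and signal-to-noise per printed compound spot.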 To be noted: BSA-A647 binding, fluorescence 635 nm, higher = more signal.
Test [12] in a line: probe aXIP binding to arrayed compounds – biochemical, NeuroSMM set, 635/667 nm fluorescence, primary screen (AID 1119).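 Further: probe is the protein aXip251-270 applied at 1 µg/mL to compound-printed slides; binding of probe to printed compounds measured as 667 nm fluorescence plus signal to noise.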 To be noted: small-molecule microarray, higher = more signal, called active from +8 up or from −8 down.
Test [13] in a line: probe aNOTCH3 binding on compound microarray – biochemical, small-molecule microarray, 635/667 nm fluorescence, primary screen (AID 1120).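 Further: probe is a biotin-tagged antibody raised against NOTCH3 rather than NOTCH3 protein; score merges spot fluorescence near 667 nm with spot signal to noise.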 As to conditions: higher = more signal.
The nature of test [14]: probe aNOTCH2 binding on compound microarray – biochemical, small-molecule microarray, 635/667 nm fluorescence, primary screen (AID 1121).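 Further: score merges feature fluorescence read at 667 nm with its signal to noise.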 To be noted: higher = more signal.
Test [15] deals with Carbonic anhydrase 2 (Homo sapiens) (UniProt P00918). Nature of the test: compounds binding carbonic anhydrase 2 – biochemical, small-molecule microarray, Alexa647-labelled CAII, profiling panel (AID 1122). As to conditions: CAII-A647 binding fluorescence, higher = more signal.
The nature of test [16]: COS7 lysate on small-molecule microarray, probe aHis, 635 nm (AID 1123).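 Further: z-score combines 667nm fluorescence intensity with signal-to-noise per printed compound spot.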 As to conditions: COS7 cell lysate, fluorescence, higher = more signal.
The nature of test [17]: probe aLAP1 signal on lysate-treated microarray – cell lysate, small-molecule microarray, COS7 lysate, primary screen (AID 1124).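 Further: lysate comes from COS7 cells expressing LAP1 and is applied at 0.3 µg/mL; score merges spot fluorescence near 667 nm with signal-to-noise over triplicate slides.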 To be noted: probe aLAP1, fluorescence, higher = more signal.
Test [18] relates to Sam68 (KHDRBS1). Nature of the test: compounds binding KHDRBS1 protein – biochemical, small-molecule microarray, 635 nm fluorescence, primary screen (AID 1125).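 Further: score merges 667 nm channel intensity with signal to noise over triplicate slides.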 As to conditions: higher = more signal.
Test [19] deals with Chordin-like protein 2 (CHRDL2). Nature of the test: compounds binding chordin-like 2 – biochemical, small-molecule microarray, 635 nm fluorescence, primary screen (AID 1126).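 Further: printed compound slides probed with Chrdl2 protein at 4 µg/mL for 1 h at 4 C; score merges 667 nm emission intensity with signal to noise over three replicate slides.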 To be noted: fluorescence 635 nm, higher = more signal.
The target of test [20] is Concanavalin-A (Canavalia ensiformis) (UniProt P02866). Nature of the test: compounds binding concanavalin A lectin – biochemical, small-molecule microarray, Alexa647 label, 635 nm, artefact control for SMM control protein annotation, primary screen (AID 1127).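 Further: z combines 667 nm emission intensity with signal-to-noise across three replicate slides.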 To be noted: ConA-A647 binding fluorescence, higher = more signal.

Calls of active or inactive are those of the source.

Chain of Concanavalin-A (Canavalia ensiformis) (P02866 whole entry, looked up): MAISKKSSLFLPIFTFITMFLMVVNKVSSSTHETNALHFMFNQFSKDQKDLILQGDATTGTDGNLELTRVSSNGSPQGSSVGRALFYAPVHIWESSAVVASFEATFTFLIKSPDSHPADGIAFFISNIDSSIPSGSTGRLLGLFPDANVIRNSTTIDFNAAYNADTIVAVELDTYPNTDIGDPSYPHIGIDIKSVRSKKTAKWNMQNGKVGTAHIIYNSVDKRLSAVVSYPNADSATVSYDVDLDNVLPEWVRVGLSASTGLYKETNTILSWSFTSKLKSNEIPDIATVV
Chain of Albumin (Bos taurus) (P02769 whole entry, looked up): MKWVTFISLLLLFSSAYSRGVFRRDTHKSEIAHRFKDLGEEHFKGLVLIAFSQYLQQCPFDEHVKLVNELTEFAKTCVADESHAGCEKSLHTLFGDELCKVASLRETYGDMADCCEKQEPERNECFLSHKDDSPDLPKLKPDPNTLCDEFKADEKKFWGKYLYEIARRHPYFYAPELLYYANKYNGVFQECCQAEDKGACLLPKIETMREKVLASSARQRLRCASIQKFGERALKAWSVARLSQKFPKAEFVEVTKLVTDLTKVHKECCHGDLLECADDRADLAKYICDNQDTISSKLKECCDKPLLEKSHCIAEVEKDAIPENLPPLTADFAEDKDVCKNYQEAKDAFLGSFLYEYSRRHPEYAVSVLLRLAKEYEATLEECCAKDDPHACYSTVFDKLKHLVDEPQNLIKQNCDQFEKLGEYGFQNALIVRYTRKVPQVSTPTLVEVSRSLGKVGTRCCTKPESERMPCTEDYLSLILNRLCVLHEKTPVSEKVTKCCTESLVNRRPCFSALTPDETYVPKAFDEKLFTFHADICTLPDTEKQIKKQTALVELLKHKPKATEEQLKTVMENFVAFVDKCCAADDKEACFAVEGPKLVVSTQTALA
Chain of Torsin-1A-interacting protein 1 (Homo sapiens) (Q5JTV8 whole entry, looked up): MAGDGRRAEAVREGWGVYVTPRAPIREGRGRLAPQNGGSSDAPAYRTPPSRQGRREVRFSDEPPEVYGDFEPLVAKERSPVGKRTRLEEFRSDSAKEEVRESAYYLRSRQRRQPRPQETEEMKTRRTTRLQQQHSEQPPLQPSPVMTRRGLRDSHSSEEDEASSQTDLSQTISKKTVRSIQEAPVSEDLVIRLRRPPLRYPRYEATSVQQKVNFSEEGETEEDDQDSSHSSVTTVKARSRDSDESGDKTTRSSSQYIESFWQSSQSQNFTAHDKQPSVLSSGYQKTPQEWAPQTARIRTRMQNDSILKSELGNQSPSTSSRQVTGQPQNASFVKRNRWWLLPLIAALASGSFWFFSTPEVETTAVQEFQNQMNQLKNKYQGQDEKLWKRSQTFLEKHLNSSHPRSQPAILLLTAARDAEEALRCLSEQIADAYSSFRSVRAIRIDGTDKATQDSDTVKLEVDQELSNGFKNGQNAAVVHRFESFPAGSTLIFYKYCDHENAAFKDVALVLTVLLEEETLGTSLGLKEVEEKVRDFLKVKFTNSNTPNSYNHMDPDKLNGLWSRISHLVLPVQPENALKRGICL
Chain of Left-right determination factor 2 (Homo sapiens) (O00292 whole entry, looked up): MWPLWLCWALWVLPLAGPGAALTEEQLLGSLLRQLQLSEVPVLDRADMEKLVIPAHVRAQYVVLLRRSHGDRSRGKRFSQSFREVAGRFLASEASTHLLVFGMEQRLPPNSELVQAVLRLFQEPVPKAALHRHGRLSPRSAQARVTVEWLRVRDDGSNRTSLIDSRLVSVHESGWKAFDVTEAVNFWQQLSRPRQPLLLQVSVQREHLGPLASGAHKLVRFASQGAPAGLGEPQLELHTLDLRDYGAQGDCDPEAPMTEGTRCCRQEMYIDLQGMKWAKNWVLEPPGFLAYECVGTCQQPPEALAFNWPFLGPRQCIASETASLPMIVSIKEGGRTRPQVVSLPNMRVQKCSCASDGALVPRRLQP
Chain of Alpha-bungarotoxin (Bungarus multicinctus) (P60615 whole entry, looked up): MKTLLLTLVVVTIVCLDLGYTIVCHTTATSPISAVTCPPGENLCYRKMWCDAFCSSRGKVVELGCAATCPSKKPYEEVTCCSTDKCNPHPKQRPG

Regarding `O=C1O[C@@H](c2ccccc2)[C@@H](c2ccccc2)N2[C@@H](c3ccc(OCCO)cc3)[C@]3(C(=O)Nc4ccc(C#CCCO)cc43)[C@@H](C(=O)Nc3nc4ccccc4s3)[C@H]12`, the composite z-score was 1.36 in [1]; 0.364 in [3]; 0.84 in test [4]; 0.338 in test [5]; 0.0219 in test [6]; 0.0639 in test [7]. The composite z-score is -0.353 in test [8]; 0.82 in test [9]; 0.626 in test [10]; 0.844 in test [11]; 0.289 in test [13]; -0.148 in test [14]. Besides, the composite z-score was 0.458 in test [15]; 1.48 in test [16]; 0.426 in test [17]; 1.3 in [18]; 0.324 in test [19]; 1.09 in test [20]. The molecule further gave a z-score in [2] of -1.36. Further, the composite Z-score in test [12] is 1.09 (inactive).

On to `CC(C)(C)OC(=O)CC[C@]1(C(N)=O)N=C(c2ccc(OCCCO)cc2)O[C@H]1c1ccccc1CN=[N+]=[N-]`, for which the composite z-score was 0.6 in test [1]; -0.63 in test [3]; 2.67 in test [4]; 1.73 in test [5]; -0.096 in test [6]; 0.84 in test [7]. Also, the composite z-score was -0.143 in test [8]; 2.26 in test [9]; 1.46 in test [10]; 0.712 in [11]; 0.761 in test [13]; 0.234 in test [14]. Moreover, the composite z-score in test [15] is 0.981; in test [16], 3.63; in [17], 0.666; in [18] it was 1.33; in test [19], -0.894; in test [20], 0.831. This molecule also returned a z-score in test [2] of 1.46. The composite Z-score in test [12] is 0.523 (inactive).

For `COCCOC(=O)N1C(=O)[C@@]2(c3cc(C#Cc4ccc(OC)cc4)ccc31)[C@H](c1ccc(OCCO)cc1)N1[C@H](c3ccccc3)[C@H](c3ccccc3)OC(=O)[C@H]1[C@@H]2C(=O)N1CCCCCCC1`, the composite z-score in [1] stood at 1.35; in test [3] it was 0.954; in test [4] it was 2.27; in test [5], 1.21; in [6], 0.777; in test [7] it was 2.23. Further, the composite z-score in test [8] turned out to be 3.67; in test [9], 3.66; in test [10], 1.99; in [11] it was 0.807; in test [13], 1.29; in test [14], 0.177. Also, the composite z-score in test [15] was found to be 0.4; in test [16], 2.92; in test [17] it was 1.23; in test [18], 1.25; in test [19], 1.31; in test [20] it was 0.927. The z-score in [2] is -0.891. Besides, the composite Z-score in test [12] is 1.44 (inactive).

Regarding `Cc1ccc(F)cc1S(=O)(=O)N[C@@H]1CCN(Cc2ccc3[nH]ccc3c2)C1`, the composite z-score was 0.935 in [1]; 0.292 in [3]; -0.46 in [4]; -0.754 in test [5]; -0.12 in test [6]; -0.0709 in test [7]. Besides, the composite z-score was -0.295 in test [8]; 0.144 in [9]; 0.431 in [10]; -0.213 in test [11]; 0.128 in test [13]; -0.176 in [14]. In addition, the composite z-score in test [15] was 0.713; in test [16] it was 0.95; in test [17] it was -0.126; in test [18] it was 0.605; in test [19], 0.651; in test [20], 0.463. Besides, in [2], the z-score was -4.03. Further, in test [12], the composite Z-score is 0.688 (inactive).

In the case of `COc1ccccc1CN1C(=O)c2ccccc2[C@@H](C(=O)NCCCN(C)C)[C@@H]1c1ccc(CO)cc1`, the composite z-score in test [1] is -1.09; in test [3], 0.155; in test [4], -0.388; in test [5], -0.298; in [6], -0.0529; in [7], -0.0263. Moreover, the composite z-score in [8] was -0.337; in test [9], 0.55; in [10], 0.256; in test [11] it was 0.303; in test [13], -0.2; in [14] it was -0.152. The composite z-score in test [15] is 0.733; in test [16] it was -0.171; in test [17], 0.323; in test [18] it was -2.03; in test [19], 0.288; in test [20], 0.343. Further, in test [2], the z-score was -1.98. For the same molecule, the composite Z-score in [12] is 0.0241 (inactive).
